# Results filed as inconclusive are left out. Where a call stands in place of a potency, no number is given. More than one record can exist for a structure, and the calls need not agree. Calls of active or inactive are those of the source. Calls follow the shape of the dose curve; as a rule, active = well fitted cell-killing curve with a large enough effect in the repeat runs; inconclusive = weak or mixed curves, or effect the other way; inactive = flat fitted curve, though single readings scatter.
# Assay: qHTS RealTime-Glo MT Cell Viability Assay in HEK293 cells - 16 hour (AID 1224872); also: nearly all actives have a fitted effect of over 50% in size
# Conditions: RealTime-Glo luminescence; series mostly up to 76.8 µM
# Source text: National Center for Advancing Translational Sciences [NCATS]
# NIH Chemical Genomics Center [NCGC]
# U.S. Environmental Protection Agency [EPA]
# National Institutes of Environmental Health Sciences [NIEHS]
# National Toxicology Program [NTP]
# U.S. Food and Drug Administration [FDA]
# Measure of cell viability is critical in the cell-base assay. Analysis of cell viability is necessary for the characterization of cell responses to cytotoxic drugs and environmental stress. A RealTime-Glo MT Cell Viability Assay to monitor cell viability in real time of continues cell culture during 40 hours of compound treatment was used to screen Tox21 10K library compounds in Hek293 cells. The RealTime-Glo MT Cell Viability Assay is a nonlytic, homogeneous, bioluminescent method to measure cell viability in real time using a simple, plate-based method. The assay involves adding NanoLuc luciferase and a cell-permeant prosubstrate to cells in culture. Viable cells reduce the proprietary prosubstrate to generate a substrate for NanoLuc luciferase. This substrate diffuses from cells into the surrounding culture medium, where it is rapidly used by the NanoLuc Enzyme to produce a luminescent signal. The signal correlates with the number of viable cells, making the assay well suited for cytotoxicity studies.
# Tox21 Assay Protocol Summary:
# The mixture of Hek293 cell suspension and reagents were dispensed at 600cells/6 ul/well in 1536-well tissue culture treated black solid bottom plates using a Multidrop dispenser. After the assay plates were incubated at a 37 C/5% CO2 incubator for 5 hours, 23 nL of compounds dissolved in DMSO, positive and negative controls was transferred to the assay plate by a pintool work station. The plates were incubated at 37 C for 40 hours. The luminescence intensity were measured at 0h, 8h, 16h, 24h, 32h and 40h time points using ViewLux plate reader during compound treatment.
# Potency is read from the fitted curve at half-maximal effect.
row,Structure (SMILES),Potency
1,OCc1cccnc1,inactive
2,CCCCCC1=CCCC1=O,inactive
3,COCCCOc1ccnc(CS(=O)c2nc3ccccc3[nH]2)c1C (stereo not given),10.9 µM (active) and inactive
4,CC1CCC2CC1C2(C)C (stereo not given),inactive
5,CN(C)CCCN,inactive
6,CCOC(=O)NNc1nncc2ccccc12,inactive
7,OCC(CO)(CBr)CBr,inactive
8,COc1ccc(Nc2ccccc2)c(C)c1,inactive
9,CC(C)(C)[C@@H](O)[C@@H](Cc1ccc(Cl)cc1)n1cncn1,inactive
10,CCCCOC(=O)COc1ccc(Cl)cc1Cl,inactive
11,c1c[nH]cn1,inactive
12,Cc1cccc(O)c1,inactive
13,C[C@H]1C[C@H]2[C@@H]3CCC4=CC(=O)C=C[C@]4(C)[C@@]3(F)[C@@H](O)C[C@]2(C)[C@@]1(O)C(=O)CO,inactive
14,CN(C)CCC(c1ccccc1)c1ccccn1 (stereo not given),inactive
15,CN(C)CCOCCN(C)C,inactive
16,CCCCCCCCCCCCc1ccccc1,inactive
17,CCN(CC)c1ccc(C(=O)c2ccccc2C(=O)O)c(O)c1,inactive
18,Oc1cccc2ccccc12,inactive
19,CCCCCCCCC/C=C/CC1CC(=O)OC1=O (stereo not given),inactive
20,CCCCCOC(C)=O,inactive

row,Structure (SMILES),Potency
1,O=C(O)c1ccc2c(c1)C(=O)OC2=O,inactive
2,c1ccc2c(c1)ccc1ccccc12,inactive
3,O=C(O)c1cc(=O)c2c(OCC(O)COc3cccc4oc(C(=O)O)cc(=O)c34)cccc2o1,inactive
4,O=c1[nH]nnc2ccccc12,inactive
5,CCC(O)OC(O)CC (stereo not given),inactive
6,O=C=NCCCCCCN=C=O,inactive
7,C[Si](O[Si](C)(C)C)O[Si](C)(C)C,inactive
8,OCCOCCOCCO,inactive
9,c1ccc2scnc2c1,inactive
10,OCCOCCN1CCN(C2=Nc3ccccc3Sc3ccccc32)CC1,inactive
11,c1ccc(OCCOc2ccccc2)cc1,inactive
12,ON=C1CCCCC1,inactive
13,CC1=C(C)S(=O)(=O)CCS1(=O)=O,inactive
14,CCCCC(CC)COC(=O)CCCCC(=O)OCC(CC)CCCC (stereo not given),inactive
15,O=C(O)CC(C(=O)O)C(CC(=O)O)C(=O)O (stereo not given),inactive
16,Nc1ccccc1[N+](=O)[O-],inactive
17,CCCCC(CC)COC(=O)C(C#N)=C(c1ccccc1)c1ccccc1 (stereo not given),inactive
18,CCCCCC(N)=O,inactive
19,CCCCCCCCCCCCOCCO,inactive
20,C/C=C1/CC2C=CC1C2 (stereo not given),inactive

# Reference: PubChem BioAssay (Tox21)
